# PubChem BioAssay (EPA / NIEHS)
# Inconclusive results are not listed. Activity calls are given as the source filed them. Rule for the calls, unless noted: active = hit-call score of the fitted dose curve at least 0.9, where 1 is the maximum; inconclusive = response in the unintended direction; inactive = score below 0.9.
# Tests used:
# [1] = biological target: Androgen Receptor/SRC-1 Co-activator, AR (gene 367) (UniProt P10275); assay: OT_AR_ARSRC1_0960: Odyssey Thera (OT) 16-hour HEK293T Protein-Complementation Assay for Androgen Receptor/SRC-1 Co-activator (AID 2283353);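 note: actives raise the signal above DMSO so potency reflects increased AR and SRC-1 complex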
# Method in brief: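 Readout: 488 nm nuclear-to-cytoplasmic fluorescence ratio from imaging of at least 400 cells per image, 16 h post-dose. Reporter is Venus YFP complementation between AR and SRC-1 fusions, stably expressed in HEK293T; activity scored upward relative to DMSO.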
# [2] = biological target: Androgen Receptor/SRC-1 Co-activator, AR (gene 367) (UniProt P10275); assay: OT_AR_ARSRC1_0480: Odyssey Thera (OT) 8-hour HEK293T Protein-Complementation Assay for Androgen Receptor/SRC-1 Co-activator (AID 2283354);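 note: hits raise the complementation signal above DMSO so AC50 marks enhancers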
# Method in brief: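 After 8 h dosing, stably expressing HEK293T cells with split-Venus AR/SRC-1 fusions were imaged (488, 635nm). The 488nm N/C ratio per image gave the endpoint, analysed in the positive direction against DMSO.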
# [3] = biological target: human Peroxisome Proliferator-activated Receptor alpha (PPARa), PPARA (gene 5465) (UniProt Q07869); assay: NVS_NR_hPPARa: NovaScreen (NVS) Nuclear Receptor Binding Assay for human Peroxisome Proliferator-activated Receptor alpha (PPARa) (AID 2283359);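 note: activity means loss of TR-FRET signal versus DMSO baseline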
# Method in brief: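 One-hour incubation, cell-free extracted protein, TR-FRET binding readout; signal loss vs DMSO scored. Screen: 25 uM duplicates, confirmatory dose series for actives.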
# [4] = biological target: Agonist Androgen Response Element (ARE), AR (gene 367) (UniProt P10275); assay: OT_AR_ARELUC_AG_1440: Odyssey Thera (OT) 24-hour CHO-K1 Luciferase Assay for Agonist Androgen Response Element (ARE) (AID 2283379)
# Method in brief: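 Luminescence increase above DMSO, read after a 24 h compound treatment of CHO-K1 cells expressing an androgen response element luciferase reporter, gives the single primary endpoint; concentration-response fitting used the positive direction.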
# [5] = biological target: Nuclear receptor subfamily 1 group I member 2 (Homo sapiens) (UniProt O75469); assay: NVS_NR_hPXR: NovaScreen (NVS) Nuclear Receptor Binding Assay for human Pregnane X Receptor (PXR) (AID 2283365);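 note: a drop in FRET signal versus DMSO baseline means the compound binds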
# Method in brief: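 Cell-free TR-FRET binding assay with extracted human PXR protein, read 2 h after dosing. Primary screen run in duplicate at 25 uM, actives followed in concentration series; loss of signal fitted against DMSO baseline.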
# [6] = CPHEA_Stoker_NIS_Cytotoxicity: Cytotoxicity Assessment for CPHEA's Radioactive Iodide Uptake (RAIU) Assay for Sodium/Iodide Symporter (NIS) Inhibition, Stoker and Laws Labs (AID 2283897)
# Method in brief: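 hNIS-HEK293T-EPA cells, human NIS expressed in HEK293T, treated 2 h with chemicals (0.001–100 uM, 0.5% final DMSO). ATP content read by CellTiter-Glo luminescence; loss of signal analysed relative to DMSO.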
# [7] = CCTE_Deisenroth_AIME_384WELL_CTox_Active: Cytotoxicity Assessment (CTOX) in CCTE's 384-well Estrogen Receptor Transactivation Assay with AIME metabolic competence (metabolism positive), Deisenroth Lab (AID 2284037);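 note: chemicals first conditioned 2 h by alginate-bound induced rat liver S9 before cells; activity means signal loss indicating cell death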
# Method in brief: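 VM7Luc4E2 breast cells received medium pre-incubated 2 h with chemical over alginate microspheres holding induced male Sprague Dawley rat liver S9; viability read 24 h later by protease-substrate fluorescence. Loss of signal, bidirectional fit, 0.002–200 uM.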
# [8] = CCTE_Deisenroth_AIME_384WELL_CTox_Inactive: Cytotoxicity Assessment (CTOX) in CCTE's 384-well Estrogen Receptor Transactivation Assay without AIME metabolic competence (metabolism negative), Deisenroth Lab (AID 2284039);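 note: cell viability via live-cell protease substrate cleaved to fluorescent probe; cells exposed 24 h to medium preincubated 2 h with alginate-water beads without S9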
# Method in brief: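 VM7Luc4E2 cells, metabolism-negative arm: test chemicals (0.002–200 uM, 10 points) pre-incubated 2 h with alginate-water microspheres, then medium transferred to cells for 24 h. Viability read as protease-substrate cleavage to fluorescent probe; loss-of-signal, bidirectional fitting.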
# TTR (gene 7276) = assay: CCTE_GLTED_hTTR_0.125uM: CCTE's human Transthyretin (hTTR) Inhibition Assay, with 0.125uM TTR, Great Lakes Toxicology and Ecology Division (GLTED) Lab (AID 2284431; active = hit-call score of the fitted dose curve at least 0.9, where 1 is the maximum; inactive = score below 0.9;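 note: hits lower the fluorescence signal relative to DMSO baseline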)
# Method in brief: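 Cell-free displacement of ANSA probe from 0.125uM TTR after 2 h incubation with chemical. Fluorescence read at 380 nm excitation/475 nm emission; loss of signal relative to DMSO indicates T4-site displacement.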
# [9] = biological target: human Dopamine Transporter (DAT), SLC6A3 (gene 6531) (UniProt Q01959); assay: NVS_TR_hDAT: NovaScreen (NVS) Transporter Assay for human Dopamine Transporter (DAT) (AID 2283374);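 note: activity means loss of bound radioligand signal relative to DMSO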
# Method in brief: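 Extracted human SLC6A3 protein incubated 1 h with radioligand and test chemical; bound fraction separated on filters and counted. Single 25 uM duplicate screen preceded concentration-response follow-up; positive and negative controls on every plate.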
# [10] = biological target: human Vascular Endothelial Growth Factor Receptor 1 (VEGFR1), FLT1 (gene 2321) (UniProt P17948); assay: NVS_ENZ_hVEGFR1: NovaScreen (NVS) Enzymatic Assay for human Vascular Endothelial Growth Factor Receptor 1 (VEGFR1) (AID 2283226)
# Method in brief: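 Kinase activity of recombinant human VEGFR1 was read by fluorescence after electrophoretic separation of product from substrate, 1 h post-dosing; initial duplicate single-point testing at 25 uM, followed by concentration-series follow-up, with DMSO as baseline.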
# [11] = biological target: Estrogen receptor (Homo sapiens) (UniProt P03372); assay: OT_ER_ERaERa_1440: Odyssey Thera (OT) 24-hour HEK293T Protein-Complementation Assay for Estrogen Receptor-alpha/-alpha Homodimer (AID 2283349);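 note: hits raise fluorescence above DMSO for agonists and antagonists alike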
# Method in brief: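 Stably transfected HEK293T; ERα LBD homodimer PCA. 24 h dosing, fluorescence intensity read, gain-of-signal vs DMSO.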
# [12] = biological target: Estrogen receptor (Homo sapiens) (UniProt P03372); assay: OT_ER_ERaERa_0480: Odyssey Thera (OT) 8-hour HEK293T Protein-Complementation Assay for Estrogen Receptor-alpha/-alpha Homodimer (AID 2283351);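 note: rise in fluorescence from reassembled reporter fragments on ERα LBD homodimer in nucleus or whole cell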
# Method in brief: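 Read-out: fluorescence intensity rise relative to DMSO, nuclear for agonists, nuclear plus cytoplasmic for antagonists. Construct is the ERα LBD (aa 310-547) homodimer fragment-complementation pair, stably expressed in HEK293T; exposure 8 h.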
# [13] = biological target: Estrogen receptor (Homo sapiens) + Estrogen receptor beta (Homo sapiens) (UniProt P03372+Q92731); assay: OT_ER_ERaERb_1440: Odyssey Thera (OT) 24-hour HEK293T Protein-Complementation Assay for Estrogen Receptor-alpha/-beta Homodimer (AID 2283356);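 note: heteromer of ER alpha and ER beta binding domains; hits raise reporter fluorescence and both agonists and antagonists give an increase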
# Method in brief: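 HEK293T stably expressing a PCA of ER alpha LBD (aa 310-547) and ER beta LBD (aa 263-489). After 24 h compound exposure, mean fluorescence intensity in nucleus (agonists) or nucleus and cytoplasm (antagonists) measured by laser scanning cytometry versus vehicle.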
# [14] = biological target: Estrogen receptor (Homo sapiens) (UniProt P03372); assay: OT_ERa_GFPERaERE_0480: Odyssey Thera (OT) 8-hour HeLa Transcription Induction Assay for Estrogen Receptor (AID 2283381; active = hit-call score of the fitted dose curve at least 0.9, where 1 is the maximum; inactive = score below 0.9)
# Method in brief: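 GFP-ERE reporter, HeLa, 8 h exposure. Readout: fluorescence microscopy, high-content image analysis. Fit direction positive vs DMSO negative control.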
# [15] = biological target: Estrogen receptor (Homo sapiens) (UniProt P03372); assay: OT_ERa_GFPERaERE_0120: Odyssey Thera (OT) 2-hour HeLa Transcription Induction Assay for Estrogen Receptor (AID 2283382)
# Method in brief: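 Fluorescence microscopy read-out: inducible fluorescent protein reporter in HeLa cells, imaged 2 h post-dose. Signal increase over DMSO negative control fitted as single primary endpoint via high content image analysis.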
# [16] = biological target: human Ephrin type-B Receptor 2 (EphB2), EPHB2 (gene 2048) (UniProt P29323); assay: NVS_ENZ_hEphB2: NovaScreen (NVS) Enzymatic Assay for human Ephrin type-B Receptor 2 (EphB2) (AID 2283156)
# Method in brief: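 Compounds were first tested in duplicate at 25 uM, with hits rerun singly in concentration series up to 50 uM. Enzyme activity on fluorescent substrate was read at 1 h by mobility-shift separation, scored as signal loss relative to DMSO.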
# [17] = biological target: rat Neurotensin Receptor (NTS), Ntsr1 (gene 366274) (UniProt P20789); assay: NVS_GPCR_rNTS: NovaScreen (NVS) G Protein-Coupled Receptor Assay for rat Neurotensin Receptor (NTS) (AID 2283308)
# Method in brief: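 Single-point duplicates at 25 uM, then concentration series to 50 uM max for hits, measured radioligand displacement on rat forebrain membrane preparations. Bound label counted by filtration scintillation at 1 h; signal loss relative to DMSO fitted.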
# [18] = biological target: human NIMA (Never In Mitosis Gene A)-Related Kinase 2 (NEK2), NEK2 (gene 4751) (UniProt P51955); assay: NVS_ENZ_hNEK2: NovaScreen (NVS) Enzymatic Assay for human NIMA (Never In Mitosis Gene A)-Related Kinase 2 (NEK2) (AID 2283188)
# Method in brief: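 Compounds were first screened in duplicate at 25 uM, with actives followed up in concentration series. Recombinant NEK2 activity, cell-free, was read 1 h after dosing by fluorescence intensity after mobility-shift separation. Signal loss was scored against DMSO.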
# [19] = biological target: human Protein Tyrosine Phosphatase Non-receptor Type 2 (PTPN2), PTPN2 (gene 5771) (UniProt P17706); assay: NVS_ENZ_hPTPN2: NovaScreen (NVS) Enzymatic Assay for human Protein Tyrosine Phosphatase Non-receptor Type 2 (PTPN2) (AID 2283207)
# Method in brief: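 Activity measured as fluorescence after mobility-shift separation of substrate and product, 1 h after compound. Duplicate single-point 25 uM primary testing, concentration series for actives; inhibition scored as signal loss relative to DMSO baseline.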
# Estrogen receptor (Homo sapiens), sequence (P03372 whole entry, looked up, the tested form may be a part): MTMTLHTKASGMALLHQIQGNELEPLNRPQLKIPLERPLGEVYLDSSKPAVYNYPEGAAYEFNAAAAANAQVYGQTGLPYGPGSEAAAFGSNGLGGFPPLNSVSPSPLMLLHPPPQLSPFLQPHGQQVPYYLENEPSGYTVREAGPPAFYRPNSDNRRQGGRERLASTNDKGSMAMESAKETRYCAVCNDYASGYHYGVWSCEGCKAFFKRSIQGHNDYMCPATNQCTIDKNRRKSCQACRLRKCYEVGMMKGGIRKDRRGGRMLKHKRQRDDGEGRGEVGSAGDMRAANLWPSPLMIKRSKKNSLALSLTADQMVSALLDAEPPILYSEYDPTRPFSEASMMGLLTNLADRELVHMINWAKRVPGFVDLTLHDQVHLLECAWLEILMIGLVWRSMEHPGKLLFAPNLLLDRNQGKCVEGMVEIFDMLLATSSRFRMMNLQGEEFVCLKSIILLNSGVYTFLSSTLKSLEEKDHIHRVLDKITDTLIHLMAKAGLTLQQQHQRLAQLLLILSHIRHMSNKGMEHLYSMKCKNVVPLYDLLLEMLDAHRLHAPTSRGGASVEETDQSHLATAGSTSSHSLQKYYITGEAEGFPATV
# human Dopamine Transporter (DAT), SLC6A3 (gene 6531), sequence (Q01959 whole entry, looked up): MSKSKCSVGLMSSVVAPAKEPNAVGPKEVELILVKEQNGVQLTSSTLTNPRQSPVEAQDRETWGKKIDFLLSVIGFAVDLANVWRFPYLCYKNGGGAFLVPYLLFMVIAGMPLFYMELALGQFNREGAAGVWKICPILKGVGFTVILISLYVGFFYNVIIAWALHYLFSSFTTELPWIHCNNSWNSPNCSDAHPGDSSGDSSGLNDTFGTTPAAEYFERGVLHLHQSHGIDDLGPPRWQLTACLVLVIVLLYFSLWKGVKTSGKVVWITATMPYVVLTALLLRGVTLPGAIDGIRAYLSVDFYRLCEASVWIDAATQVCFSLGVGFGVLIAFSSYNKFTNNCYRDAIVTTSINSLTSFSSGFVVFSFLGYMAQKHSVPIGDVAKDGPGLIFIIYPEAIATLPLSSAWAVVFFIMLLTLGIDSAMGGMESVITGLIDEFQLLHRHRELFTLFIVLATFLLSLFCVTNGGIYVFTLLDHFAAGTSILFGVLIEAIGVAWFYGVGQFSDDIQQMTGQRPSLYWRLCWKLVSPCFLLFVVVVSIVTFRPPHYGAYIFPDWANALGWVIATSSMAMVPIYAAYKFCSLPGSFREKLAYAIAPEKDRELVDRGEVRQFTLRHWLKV
# Androgen Receptor/SRC-1 Co-activator, AR (gene 367), sequence (P10275 whole entry, looked up, the tested form may be a part): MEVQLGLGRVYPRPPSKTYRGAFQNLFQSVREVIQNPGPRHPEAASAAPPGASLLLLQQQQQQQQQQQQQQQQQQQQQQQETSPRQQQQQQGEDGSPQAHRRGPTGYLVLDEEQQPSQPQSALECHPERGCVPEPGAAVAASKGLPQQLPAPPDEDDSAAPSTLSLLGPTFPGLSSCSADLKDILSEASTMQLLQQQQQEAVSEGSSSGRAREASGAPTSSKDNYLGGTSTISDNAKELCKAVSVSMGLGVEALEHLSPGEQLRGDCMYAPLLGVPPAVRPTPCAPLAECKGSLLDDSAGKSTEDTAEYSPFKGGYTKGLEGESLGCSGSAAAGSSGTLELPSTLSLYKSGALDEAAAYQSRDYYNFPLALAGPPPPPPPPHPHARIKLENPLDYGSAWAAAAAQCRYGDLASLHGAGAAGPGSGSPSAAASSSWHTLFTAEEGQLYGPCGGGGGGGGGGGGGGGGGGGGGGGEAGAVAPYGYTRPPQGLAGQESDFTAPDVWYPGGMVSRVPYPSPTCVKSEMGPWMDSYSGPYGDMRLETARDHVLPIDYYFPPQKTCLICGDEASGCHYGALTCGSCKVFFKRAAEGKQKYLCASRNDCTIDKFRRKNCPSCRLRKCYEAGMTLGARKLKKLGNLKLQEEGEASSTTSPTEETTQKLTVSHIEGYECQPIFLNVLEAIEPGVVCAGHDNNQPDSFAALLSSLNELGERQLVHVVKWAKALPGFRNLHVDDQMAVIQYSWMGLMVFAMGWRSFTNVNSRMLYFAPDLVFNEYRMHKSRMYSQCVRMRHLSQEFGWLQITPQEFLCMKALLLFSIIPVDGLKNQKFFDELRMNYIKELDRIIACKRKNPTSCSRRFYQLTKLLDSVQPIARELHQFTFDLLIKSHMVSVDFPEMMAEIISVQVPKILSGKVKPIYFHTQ
# human NIMA (Never In Mitosis Gene A)-Related Kinase 2 (NEK2), NEK2 (gene 4751), sequence (P51955 whole entry, looked up): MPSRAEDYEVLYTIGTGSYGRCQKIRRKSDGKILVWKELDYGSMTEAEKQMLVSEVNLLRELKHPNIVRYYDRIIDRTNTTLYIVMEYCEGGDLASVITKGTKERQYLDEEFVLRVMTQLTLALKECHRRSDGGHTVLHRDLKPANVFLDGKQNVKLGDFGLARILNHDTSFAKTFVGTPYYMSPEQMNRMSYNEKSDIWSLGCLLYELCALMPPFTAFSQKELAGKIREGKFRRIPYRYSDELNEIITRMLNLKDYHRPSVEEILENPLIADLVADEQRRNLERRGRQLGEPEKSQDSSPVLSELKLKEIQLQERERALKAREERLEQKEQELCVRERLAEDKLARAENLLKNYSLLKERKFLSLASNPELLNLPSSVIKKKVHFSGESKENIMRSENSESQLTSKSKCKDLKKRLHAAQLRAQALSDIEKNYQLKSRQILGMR
# rat Neurotensin Receptor (NTS), Ntsr1 (gene 366274), sequence (P20789 whole entry, looked up): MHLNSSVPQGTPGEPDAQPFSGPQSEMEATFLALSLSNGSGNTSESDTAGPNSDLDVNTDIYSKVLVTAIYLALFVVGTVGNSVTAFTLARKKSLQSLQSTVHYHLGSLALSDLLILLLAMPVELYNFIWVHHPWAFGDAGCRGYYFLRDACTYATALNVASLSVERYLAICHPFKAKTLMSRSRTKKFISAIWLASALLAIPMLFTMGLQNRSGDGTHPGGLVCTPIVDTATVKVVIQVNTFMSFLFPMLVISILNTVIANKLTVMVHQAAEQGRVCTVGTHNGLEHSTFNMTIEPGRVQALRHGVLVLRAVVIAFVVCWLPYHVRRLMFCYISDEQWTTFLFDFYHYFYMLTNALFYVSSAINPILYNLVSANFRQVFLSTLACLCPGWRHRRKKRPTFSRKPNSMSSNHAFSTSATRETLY
# human Ephrin type-B Receptor 2 (EphB2), EPHB2 (gene 2048), sequence (P29323 whole entry, looked up): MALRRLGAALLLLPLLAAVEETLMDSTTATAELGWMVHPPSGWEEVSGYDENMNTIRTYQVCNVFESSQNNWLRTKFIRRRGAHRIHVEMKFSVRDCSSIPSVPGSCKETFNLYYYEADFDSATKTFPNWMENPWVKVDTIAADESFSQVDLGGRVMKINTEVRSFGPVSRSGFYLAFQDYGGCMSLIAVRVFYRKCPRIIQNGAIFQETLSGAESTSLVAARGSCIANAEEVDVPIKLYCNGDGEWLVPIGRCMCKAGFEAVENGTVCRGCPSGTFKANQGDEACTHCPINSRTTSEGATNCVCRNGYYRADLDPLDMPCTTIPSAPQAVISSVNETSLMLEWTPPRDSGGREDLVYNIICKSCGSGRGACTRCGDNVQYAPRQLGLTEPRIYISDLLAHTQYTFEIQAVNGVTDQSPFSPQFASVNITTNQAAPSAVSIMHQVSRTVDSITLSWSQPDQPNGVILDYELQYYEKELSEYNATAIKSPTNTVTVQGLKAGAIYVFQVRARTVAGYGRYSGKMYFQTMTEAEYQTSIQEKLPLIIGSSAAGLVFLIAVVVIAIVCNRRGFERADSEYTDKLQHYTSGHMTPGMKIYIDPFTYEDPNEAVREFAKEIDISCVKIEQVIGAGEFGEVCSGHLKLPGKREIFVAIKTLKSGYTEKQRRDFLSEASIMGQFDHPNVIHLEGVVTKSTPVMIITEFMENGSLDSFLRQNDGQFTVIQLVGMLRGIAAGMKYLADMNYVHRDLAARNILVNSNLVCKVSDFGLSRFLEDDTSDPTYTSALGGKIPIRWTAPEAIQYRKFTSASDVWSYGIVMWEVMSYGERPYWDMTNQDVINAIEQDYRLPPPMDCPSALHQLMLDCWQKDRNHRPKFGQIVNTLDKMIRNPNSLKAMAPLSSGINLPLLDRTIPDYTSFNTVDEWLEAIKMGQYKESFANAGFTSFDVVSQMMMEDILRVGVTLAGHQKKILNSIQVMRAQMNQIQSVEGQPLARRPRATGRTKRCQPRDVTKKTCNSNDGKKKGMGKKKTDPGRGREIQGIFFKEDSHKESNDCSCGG
# human Protein Tyrosine Phosphatase Non-receptor Type 2 (PTPN2), PTPN2 (gene 5771), sequence (P17706 whole entry, looked up): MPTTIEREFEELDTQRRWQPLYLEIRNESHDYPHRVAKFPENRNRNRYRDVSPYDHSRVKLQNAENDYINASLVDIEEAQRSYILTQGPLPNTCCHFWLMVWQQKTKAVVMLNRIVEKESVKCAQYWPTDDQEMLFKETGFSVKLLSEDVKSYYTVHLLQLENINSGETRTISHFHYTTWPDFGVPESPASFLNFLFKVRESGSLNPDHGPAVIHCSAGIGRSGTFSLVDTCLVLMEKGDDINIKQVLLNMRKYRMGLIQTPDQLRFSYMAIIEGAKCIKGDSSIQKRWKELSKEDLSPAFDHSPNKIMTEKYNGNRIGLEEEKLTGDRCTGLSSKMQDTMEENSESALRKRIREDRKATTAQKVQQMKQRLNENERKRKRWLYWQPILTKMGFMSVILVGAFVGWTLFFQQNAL
# Nuclear receptor subfamily 1 group I member 2 (Homo sapiens), sequence (O75469 whole entry, looked up): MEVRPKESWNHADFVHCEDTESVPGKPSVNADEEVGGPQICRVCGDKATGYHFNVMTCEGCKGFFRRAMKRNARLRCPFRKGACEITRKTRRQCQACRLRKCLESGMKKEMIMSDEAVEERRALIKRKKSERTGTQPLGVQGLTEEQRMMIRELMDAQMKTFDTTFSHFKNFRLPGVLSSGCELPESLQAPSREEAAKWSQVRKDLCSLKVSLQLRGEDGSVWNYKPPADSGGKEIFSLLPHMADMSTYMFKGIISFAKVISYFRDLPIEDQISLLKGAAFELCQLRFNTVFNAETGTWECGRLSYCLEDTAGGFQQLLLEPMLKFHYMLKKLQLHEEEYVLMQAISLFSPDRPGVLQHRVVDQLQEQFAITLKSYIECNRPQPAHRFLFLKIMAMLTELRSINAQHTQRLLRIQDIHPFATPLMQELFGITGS
smiles,measurement,setting,value
COc1cc(OC)nc(Oc2cccc(Oc3nc(OC)cc(OC)n3)c2C(=O)O)n1,outcome,[1],inactive
same,outcome,[2],inactive
same,outcome,[3],inactive
same,outcome,[4],inactive
Oc1ccc(Cl)cc1,outcome,[5],inactive
O=C1Nc2ccc(Cl)cc2C(c2ccccc2)=NC1O (stereo unspecified),outcome,[6],inactive
Nc1ccc(Cl)c(Cl)c1,outcome,[7],inactive
same,outcome,[8],inactive
same,AC50,TTR (gene 7276),18.3 µM (active)
O=[N+]([O-])C=Cc1ccccc1,AC50,[9],25 µM (active)
BrCBr,outcome,[10],inactive
Clc1ccc(-c2ccccc2)cc1,outcome,[9],inactive
O=P(O)(Oc1ccccc1)Oc1ccccc1,outcome,[11],inactive
same,outcome,[12],inactive
same,outcome,[13],inactive
same,outcome,[14],inactive
same,outcome,[15],inactive
same,outcome,[6],inactive
Nc1cc(Cl)cc(Cl)c1,AC50,TTR (gene 7276),6.93 µM (active)
CCCC=NO,outcome,[11],inactive
same,outcome,[12],inactive
same,outcome,[13],inactive
same,outcome,[14],inactive
same,outcome,[15],inactive
C=CCN(CC=C)C(=O)C(Cl)Cl,outcome,[7],inactive
same,outcome,[8],inactive
O=c1c2ccccc2c(=O)c2c1cc(Cl)c1[nH]c3c([nH]c12)c(Cl)cc1c(=O)c2ccccc2c(=O)c13,AC50,[10],0.732 µM (active)
CC(C)[C@@H](C(=O)O[C@@H](C#N)c1cccc(Oc2ccccc2)c1)c1ccc(Cl)cc1,outcome,[5],inactive
CC(C)(c1ccc(O)cc1)c1ccc(O)cc1,outcome,[16],inactive
CN(C)c1ccc(C(=C2C=CC(=[N+](C)C)C=C2)c2ccc(N(C)C)cc2)cc1,AC50,[17],6.82 µM (active)
COc1cc(C(=O)NC2CCN(C)CC2)ccc1Nc1ncc2c(n1)N(C1CCCC1)CC(F)(F)C(=O)N2C,outcome,[16],inactive
same,outcome,[18],inactive
same,AC50,[19],6.13 µM (active)
CN(C)c1ccc(N=NS(=O)(=O)O)cc1,outcome,[18],inactive
CCCCCCCCCCCCc1ccccc1S(=O)(=O)O,AC50,[19],19.9 µM (active)
c1ccc2[nH]c(-c3cscn3)nc2c1,outcome,[17],inactive
